# Results as given in PubChem BioAssay (NCI).
# Values joined by “and” are separate entries in the source; they are usually repeats but may differ in a detail not shown here. Equal values may be shown once. The panel holds about 83,000 compounds, 20% with a hit somewhere; the sample as a whole holds those more often.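 48-hour exposure, single concentration, 96-well plates; percent growth endpoint where 0 means no net growth. Active: below 10.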 Active and inactive are the calls of the source.
# Tested on: MDA-MB-468 breast
# Assay: NCI-60 one-dose screen, 48 h (100 = growth as untreated, 0 = no growth, -100 = all killed)
# Settings: 10 µM unless noted
row,Structure (SMILES),growth
1,O=c1cc(-c2ccccc2)[nH]c(=S)[nH]1,115% (inactive)
2,Cc1cc(-c2ccccc2)nc2ccccc12,100% (inactive)
3,Cc1cc(NCCCN(C)C)c2ccc3c(ccc4c(NCCCN(C)C)cc(C)nc43)c2n1,-88.9% (active)
4,CCCOC(=O)N[C@H]1CCc2c(Cl)c(OC)c(OC)c(OC)c2-c2ccc(SC)c(=O)cc21,-18.6% (active)
5,COc1ccc(-c2c3c(N)c4c(nc3nc3c2c(C)nn3-c2ccccc2)CCCCC4)cc1,76% (inactive)
6,N#Cc1cnn(C(=O)c2nn(-c3ccc(Cl)cc3)cc2O)c1N,32.1% (inactive)
7,NC(N)=NN=c1c(=O)c2ccccc2c1=O,106% (inactive)
8,COc1ccc(Nc2nc3ccc(NC(=O)NC4CCCCC4)cc3[nH]c2=O)cc1,96% (inactive)
9,CN1C(=O)N(C)C2(c3ccccc3)n3c(s/c(=C\c4ccccc4)c3=O)=NNC12c1ccccc1 (stereo unspecified),80.8% (inactive)
10,O=C(/C=C/c1ccccc1)Nc1ncc(Cc2ccccc2)s1,29.7% (inactive)
11,Clc1ccc(C2=NN[C@H](c3cn(-c4ccccc4)nc3-c3ccccc3)C2)cc1,57.1% (inactive)
12,O=C(CCl)Nc1ccc2c(Nc3cc(O)ccc3Cl)ncnc2c1,-61.7% (active)
13,CNc1ncc2cc(-c3ccc(-c4ncccc4F)cc3Cl)c(=O)n(CC3OCC(N)CO3)c2n1 (stereo unspecified),34.5% (inactive)
14,CC(=O)Nc1cccc(NC(C)=O)n1,99.3% (inactive)
15,COc1cc2ncnc(Nc3ccc(O)cc3)c2cc1OC,17.6% (inactive)
16,COc1ccccc1-c1nc2ccc3[nH]ncc3c2c2c1CCCC2,47.4% (inactive)
17,COc1cc(/C=C2/C=C(c3ccc(C(C)(C)C)cc3)N(CCc3ccc(S(N)(=O)=O)cc3)C2=O)cc(OC)c1OC,55.6% (inactive)
18,Oc1ccc(-c2nnc(SCc3ccc(O)c4ncccc34)o2)cc1,10.8% (inactive)

row,Structure (SMILES),growth
1,CN(C)CCn1cc(-c2ccc3c(Nc4ccc(CC(=O)Nc5cccc(F)c5)cc4)ncnc3c2)cn1,-82.9% [30 µM] (active)
2,C=C1CCc2nc(SCC(=O)O)ccc2N1,97.3% (inactive)
3,CSCc1ncc(-c2ccc(C(F)(F)F)cc2)c(NC2CCCCCC2)n1,85.7% [25 µM] (inactive)
4,COC(=O)Nc1nc2ccc(C(=O)c3cccs3)cc2[nH]1,5.96% (active)
5,CCc1ccc(NC(=O)N[C@@H](Cc2cccc(C)c2)C(=O)N[C@@H]2C(=O)N3CCC[C@H]3C(=O)N3CCCC[C@H]3C(=O)N[C@@H](CO)C(=O)N3C[C@H](C)C[C@H]3C(=O)O[C@H]2C)c(F)c1,-14.2% (active)
6,CCCn1c(=S)sc2c(NNC(C)=O)nc(C)nc21,93.1% (inactive)
7,Cc1c2oc3c(C)ccc(C(=O)OC(C)C4NC(=O)C(C(C)C)N(C)C(=O)CN(C)C(=O)C5CCCN5C(=O)C(C(C)C)NC4=O)c3nc-2c(C(=O)OC(C)C2NC(=O)C(C(C)C)N(C)C(=O)CN(C)C(=O)C3CCCN3C(=O)C(C(C)C)NC2=O)c(N)c1=O (stereo unspecified),-68.7% (active)
8,Cc1cc2c(C(C)C)c(O)c(O)c(/C=N/O)c2c(O)c1-c1c(C)cc2c(C(C)C)c(O)c(O)c(/C=N/O)c2c1O,20.9% (inactive)
9,CCCCn1c(C)nc2cc(Nc3nc(Cl)nc4nc[nH]c34)ccc21,44.3% (inactive)
10,CCCCc1nc(Cl)c(C2CC(c3ccc(S(N)(=O)=O)cc3)=NN2c2cc(Cl)cc(Cl)c2)[nH]1 (stereo unspecified),22.1% (inactive)
11,CN(C)CCCN1c2ccccc2CCc2ccc(Cl)cc21,-21.6% (active)
12,CCN(CC)CCCC(C)Nc1ccnc2cc(Oc3ccccc3)ccc12 (stereo unspecified),31.5% (inactive) and 70.2% (inactive)
13,COc1c(-c2cc(-c3ccc(C)o3)[nH]c(=O)n2)c(O)cc2occc12,25.8% (inactive)
14,O=C(O)CC(C(=O)O)/C(=C\c1ccccc1)c1ccccc1 (stereo unspecified),88.1% (inactive)
15,Fc1ccc(-c2nnc(-c3c(-c4ccc(F)cc4)nc4ncccn34)o2)cc1,88.7% (inactive)
16,C[C@H]1[C@H](C)CC[C@]2(COC(=O)c3cccnc3)CC[C@]3(C)C(=CC[C@@H]4[C@@]5(C)CCCNC(C)(C)[C@@H]5CC[C@]43C)[C@H]12,42.5% (inactive)
17,N=C(N)c1ccc(-c2cc(Cl)cc(Cl)c2)cn1,78.7% (inactive)
18,Cn1cc(-c2nc(-c3c[nH]c4ccncc34)cs2)c2ccccc21,-12.2% (active)
